From PubChem
LmPK inh: qHTS Assay for Inhibitors of Leishmania Mexicana Pyruvate Kinase (LmPK); purified LmPK, Kinase-Glo ATP luminescence, 1 h; Potency, µM (highest dose often 57.5 µM), without a hit: at the top dose activity change, negative = inhibition, actives largely listed as inhibitors; 290,000 compounds, 0.37% hits; further: on the % scale 0 is the no-effect control and ±100 the full control effect
Target sequence (Q27686 whole entry, looked up): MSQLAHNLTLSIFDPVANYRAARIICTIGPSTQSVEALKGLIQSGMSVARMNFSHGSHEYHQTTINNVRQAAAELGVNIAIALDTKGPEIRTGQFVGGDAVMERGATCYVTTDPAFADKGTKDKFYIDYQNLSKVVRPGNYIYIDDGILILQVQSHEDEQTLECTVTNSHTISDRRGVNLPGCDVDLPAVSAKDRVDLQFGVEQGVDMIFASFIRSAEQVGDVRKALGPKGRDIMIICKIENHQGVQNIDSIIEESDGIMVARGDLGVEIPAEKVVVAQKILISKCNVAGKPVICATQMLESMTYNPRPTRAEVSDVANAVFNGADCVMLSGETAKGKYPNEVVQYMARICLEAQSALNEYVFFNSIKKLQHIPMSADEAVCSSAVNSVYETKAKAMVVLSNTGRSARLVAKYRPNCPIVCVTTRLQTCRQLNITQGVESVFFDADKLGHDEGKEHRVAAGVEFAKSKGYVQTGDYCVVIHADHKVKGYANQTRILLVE
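ATP generated from ADP (0.1 mM) and PEP (0.5 mM) by 0.1 nM LmPK over 1 h at room temperature (pH 7.2 imidazole buffer) was detected by coupled luciferase luminescence. Values were normalized to uninhibited and no-enzyme wells.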
RE007 growth inh: qHTS Assay for Inhibitors of the HIV-1 protein Vpr. S. pombe RE007 Vpr strain, BacTiter-Glo ATP luminescence, 24 h. Potency, µM (top dose mostly 92.2 µM), without a hit: at the highest dose activity change, negative = less growth, actives largely listed as inhibitors. 360,000 compounds, 0.21% hits; active means well fitted falling curve with a large enough effect; inconclusive means small, poorly fitted or top-dose-only effect; inactive means no such curve, though single readings can be large or run the other way; further: on the % scale 0 is the no-effect control and ±100 the full control effect; nearly all actives have a fitted effect of over 50% in size
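Fission yeast strain RE007, carrying one chromosomally integrated HIV-1 vpr copy, was seeded at OD 0.01 in PMG+AL medium with 23 nL pinned compound. After 24 h at 30 °C and 99% humidity, viability was read by BacTiter-Glo luminescence.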
AMA1 RON2 block: qHTS for Inhibitors of AMA1-RON; Towards Development of Antimalarial Drug Lead: Primary Screen | AID 720542, 2013 | Potency, µM (top dose mostly 58.2 µM), for inactives: at the highest dose activity change, negative = inhibition, usual class: inhibitors | Plasmodium falciparum AMA1 (3D7) - RON2 peptide interaction | AlphaScreen AMA1-biotinylated RON2 peptide binding | 360,000 compounds, 0.2% hits;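 further: 0% = vehicle wells and -100% = peptide control; nearly all actives have a fitted effect of over 45% in size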
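AMA1 (3D7) with his tag at 25 nM final met compounds first, then biotinylated RON2 peptide at 25 nM; detection used donor plus acceptor beads, 10 µg/mL apiece, read by AlphaScreen after 30 min at room temperature.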
SARS PLpro yeast: qHTS of Yeast-based Assay for SARS-CoV PLP | Potency, µM (highest dose often 32.9 µM), inactives show top-dose activity, positive = growth rescue, hits mostly activators | S. cerevisiae expressing SARS-CoV PLpro, growth rescue | 330,000 compounds, 0.19% hits; calls by dose curve; further: 0% is about no effect; nearly all actives have a fitted effect of over 55% in size
Tb PYK inh: qHTS of Trypanosoma Brucei Inhibitors; Potency, µM (highest dose often 76.8 µM), for inactives: at the top dose activity, negative = inhibition, hits mostly inhibitors; AID 624173, 2012; TbPYK enzyme, Kinase-Glo Plus ATP luminescence, 45 min; 410,000 compounds, 0.12% hits; further: on the % scale 0 is the no-effect control and ±100 the full control effect; nearly all actives have a fitted effect of over 50% in size
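In this concentration-response screen, enzyme-free wells defined baseline while DMSO plates tracked drift. Each reaction combined TbPYK, substrate, compound and 130 uM ADP for 45 min at room temperature. Kinase-Glo Plus luminescence gave the signal.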
Active calls of the source: *; ? = inconclusive; . = not tested or not shown; [ ] = remark or other dose. Rows were chosen to be rich in hits. Some 0.81% of all compounds tested hit in one or more screens of this group. Unless noted, the call rests on the fitted dose curve; in most records, active means well fitted curve in the direction sought with a large enough effect; inconclusive means small, poorly fitted or top-dose-only effect, or another doubt; inactive means no such curve, though single readings can be large; an effect the other way counts as inactive or inconclusive. Potency means the concentration at half of the fitted maximal effect.

SMILES | LmPK inh | RE007 growth inh | AMA1 RON2 block | SARS PLpro yeast | Tb PYK inh
COc1ccc(N=Nc2cc(C)c(O)c(CN3CCCCC3)c2)cc1 | -4.2% | -12.0% | 20µM* | 0.5% | 3.0%
CCOC(=O)[C@]12Cc3ccc(C)cc3[C@H]1N(C1CCCCC1)C(=O)c1ccccc12 | . | -2.3% | -0.9% | . | 0.7%
COc1ccc(C(=O)N/C(N)=N/c2nc3ccccc3o2)cc1 | -1.2% | 1.6% | 68.8% | -5.3% | -2.4%
Fc1ccccc1-c1n[nH]c(=S)n1/N=C/c1c[nH]c2ccccc12 | 10µM* | 0.9% | 51.7% | 2.0% | ?
O=C(Nc1nc2ccccc2[nH]1)c1ccccc1 | 15.8µM* | ? | -3.9% | -15.7% | -21.8%
Cc1cccc(N=Nc2ccc(N(C)C)cc2)c1 | 0.5% | -15.6% | 15.8µM* | 0.2% | 1.2%
Cc1ccc(N=Cc2sc(O)c3ccccc23)cc1 | -12.8% | 3.9% | 22.7% | -2.9% | 3.4%
COc1ccc(/C=C2/CCC(CN3CCOCC3)C2=O)cc1 (configuration not stated) | . | 7.94µM* | -4.4% | . | ?
COCc1cc(CN2CCCC2)c(O)c2ncccc12 | 6.2% | -6.7% | 9.47µM* | -0.1% | 2.8%
COC(=O)C1=C(C)NC(C)=C(C(=O)OC)C1c1ccccc1[N+](=O)[O-] | -5.2% | 2.6%[18.4 µM] | -1.6% | 2µM* | ?
OCCN1CCN(Cc2cc(Cl)c3cccnc3c2O)CC1 | 2.6% | -4.4% | -94.8% | 17.8µM* | -6.8%
CC1CCCN(C(=O)c2ccc(-c3ccccc3Cl)o2)C1 (configuration not stated) | . | -23.7% | -22.7% | -1.7% | 5.4%
C=CCN(CC=C)c1cnn(-c2nc3ccccc3[nH]2)c(=O)c1Cl | 15.8µM* | -15.9% | -7.7% | -6.8% | -5.7%
C=CCc1cccc(/C=N/NC(=O)CNc2ccccc2)c1O | -0.9% | -17.8% | 122.1% | . | 3.1%
O=C(O)CSc1cc(NS(=O)(=O)c2ccc(Br)cc2)c2ccccc2c1O | 3.55µM* | -8.8% | -21.5% | -11.1% | ?
CC1(C)S[C@@H]2[C@H](NC(=O)[C@H](N)c3ccccc3)C(=O)N2[C@@H]1C(=O)OCOC(=O)[C@@H]1N2C(=O)C[C@@H]2S(O)(O)C1(C)C | . | . | . | . | -5.2%
O=c1oc2cc(OCc3c(F)cccc3Cl)ccc2cc1-c1ccccn1 | -1.4% | 1.6% | 13.9% | 6.0% | -3.4%
CCOC(=O)[C@H](CCc1ccccc1)NC(C)C(=O)N1CC2(CC1C(=O)O)SCCS2 (some centres not stated) | . | . | . | . | 0.0%
O=S(=O)(Nc1nc2ccccc2[nH]1)c1ccc(Cl)cc1 | -2.4% | -13.9% | -8.6% | -2.2% | 4.3%
COCCOc1cc(NCc2ccccc2)c2ncn(C(C)C)c2c1 | . | -14.0% | ? | 3.0% | 38.9%
O=c1c(Cl)c(NCCO)cnn1-c1cccc(Cl)c1 | 3.0% | 11.0% | 2.6% | 0.2% | -3.2%
Cc1cc(NC(=O)CSc2nnc(COc3ccccc3)o2)no1 | 1.2% | 4.2% | 11.2µM* | -2.2% | -4.8%
COc1ccc(C(=O)Nc2ccc(N3CCCC3)cc2)cc1OC | ? | -4.6% | -17.8% | -7.6% | ?
COc1ccc(/C=N/Nc2nncc3ccccc23)cc1 | 11.2µM* | -18.0% | 224.0% | -55.0% | ?
C(=NNc1ccc2ccccc2n1)c1ccccn1 | . | 28.2µM* | -21.1% | . | -16.3%
SMILES | LmPK inh | RE007 growth inh | AMA1 RON2 block | SARS PLpro yeast | Tb PYK inh
Cc1cc(C)c(Nc2cc(S(=O)(=O)O)c(N)c3c2C(=O)c2ccccc2C3=O)c(C)c1 | ? | . | 28.2µM* | -28.9% | ?
Cc1ccccc1NS(=O)(=O)c1cc(C(=O)NCCSC2CCCCC2)ccc1C | -1.0% | 11.2µM* | -7.8% | -4.4% | -9.5%
O=C(O)CCS(=O)(=O)c1cccc2cccnc12 | 0.3% | 2.0% | -15.1% | 11.0% | -8.5%
CCn1c(/C=C/c2ccccc2)nc2ccccc21 | 22.4µM* | ? | 24.1% | -12.5% | -6.9%
O=[N+]([O-])c1ccccc1Nc1ccccc1[N+](=O)[O-] | . | 2.4% | -25.2% | . | -4.1%
COc1cccc(CNC(=O)c2ccc(CS(=O)(=O)Cc3ccc(C)cc3)o2)c1 | 4.0% | -10.9% | -18.7% | -3.5% | 0.1%
Cc1ccc(C(=O)N/N=C/c2cccc(OC(=O)/C=C/c3ccco3)c2)cn1 | 7.0% | -6.5% | 7.3% | -2.1% | -3.9%
O=C(O)c1ccccc1SC1CC(=O)N(c2cccc3ccccc23)C1=O (configuration not stated) | 7.0% | 7.94µM* | 0.0% | -20.9% | -26.2%
C=CCc1c(C)[nH]c2c(OC)cccc2c1=S | 2µM* | 0.4% | 0.7% | -2.7% | ?
CC(=O)OC1CC(OC2C(O)CC(OC3C(O)CC(O[C@H]4CC[C@]5(C)C6CC[C@]7(C)[C@@H](C8=CC(=O)OC8)[C@@H](O)C[C@]7(O)[C@@H]6CC[C@@H]5C4)OC3C)OC2C)OC(C)C1OC1OC(CO)C(O)C(O)C1O (some centres not stated) | . | . | . | . | 0.9%
Nc1cccc(-c2nc3ccccc3s2)c1 | 14.1µM* | ? | -24.1% | 1.6% | -12.9%
Cn1c(=O)[nH]c(=O)c2c1[nH]c(=S)n2CCCc1ccccc1 | -22.8% | 7.8% | -4.2% | -2.0% | ?
O=[N+]([O-])c1cc(O)c2ncccc2c1 | 13.0% | 7.94µM* | -22.5% | -18.3% | -0.3%
CCC(CC)C1C(C#N)=C(N)Oc2c1c(=O)oc1ccccc21 (configuration not stated) | 3.0% | 0.0% | -2.8% | -15.7% | -5.4%
CC(C)Cn1c(/C=C/c2ccccc2)nc2ccccc21 | 0.3% | ? | 48.5%[11.6 µM] | ? | -2.6%
O=C(O)c1cn(-c2ccccc2)nc1C(=O)O | 1.0% | 7.4% | 1.0% | -19.7% | -9.9%
CCCS(=O)(=O)c1ncc(Cl)c(C(=O)N2CCN(c3ccc(OC)cc3)CC2)n1 | . | . | . | . | 4.5%
O=C(c1ccc2c3n(nc2c1)-c1ccc(Cl)cc1CO3)N1CCOCC1 | 15.8µM* | -3.4% | -0.7% | -6.6% | -21.2%
Cc1nc(-c2ccccc2O)n(S(=O)(=O)N(C)C)n1 | 3.1% | -10.1% | 11.4% | -2.3% | 2.9%
Cc1ccc(N=Nc2ccc3ccccc3c2O)cc1 | -18.0% | -9.9% | 2.82µM* | 3.2% | -16.5%
O=c1[nH]nc(SCc2nnc(-c3ccc([N+](=O)[O-])cc3)o2)n1C1CCCCC1 | 0.7% | -9.2% | 3.16µM* | 0.9% | 0.2%
CCOC(=O)Nc1ccc(S(=O)(=O)Nn2cnnc2)cc1 | 2.9% | 5.4% | 1.8% | 22.4µM* | 11.1%
COc1ccc(C(=O)Nc2ccc(N3CCOCC3)cc2)cc1OC | 15.8µM* | ? | 4.9% | -3.3% | -30.9%
O=C1/C(=C/Nc2ccc3c(c2)OCO3)CCc2ccccc21 | 12.6µM* | ? | -11.2% | -30.1% | ?
COCC(=O)Nc1ccc(OC)c(Cl)c1 | -9.9% | 6.8% | -2.3% | 0.2% | 1.0%
CCCCn1c(=S)[nH]c2c(=O)n(C)c(=O)n(C)c21 | . | -9.6% | 66.6% | . | ?
